Data taken from PubChem BioAssay (NCI).
Compounds without any hit were thinned out: in the full panel of roughly 83,000, 20% have a hit.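 Assay: single dose, 48 h. Readout: percent growth (0 = no net growth; negative = cell death). Active: <10.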 Calls of active or inactive are those of the source.

What was measured:
Test in all cases: NCI-60 one-dose screen, 48 h (100 = growth as untreated, 0 = no growth, -100 = all killed)
[1] = system: HT29 colon; details: 10 µM unless noted
[2] = system: SNB-75 CNS; details: 10 µM unless noted
[3] = system: U251 CNS; details: 10 µM unless noted
[4] = system: PC-3 prostate; details: 10 µM unless noted
[5] = system: SK-MEL-5 melanoma; details: 10 µM unless noted
[6] = system: UACC-62 melanoma; details: 10 µM unless noted
[7] = system: LOX IMVI melanoma; details: 10 µM unless noted
[8] = system: SK-MEL-28 melanoma; details: 10 µM
[9] = system: SK-MEL-2 melanoma; details: 10 µM unless noted
[10] = system: SN12C renal; details: 10 µM unless noted
[11] = system: UO-31 renal; details: 10 µM unless noted
[12] = system: TK-10 renal; details: 10 µM unless noted
[13] = system: ACHN renal; details: 10 µM unless noted
[14] = system: CAKI-1 renal; details: 10 µM unless noted
[15] = system: A498 renal; details: 10 µM unless noted
[16] = system: CCRF-CEM leukemia; details: 10 µM unless noted
[17] = system: MOLT-4 leukemia; details: 10 µM unless noted
[18] = system: SR leukemia; details: 10 µM unless noted
[19] = system: EKVX NSCLC; details: 10 µM unless noted
[20] = system: SNB-19 CNS; details: 10 µM unless noted

Measured: growth

CN(C)c1ccc(N=Cc2ccc(N3CCOCC3)cc2)cc1
inactive: [1] 84.2% | [2] 81.3% | [3] 46.6% | [4] 54.1% | [5] 82% | [6] 84.8% | [7] 74.3% | [8] 114% | [9] 67.2% | [10] 79% | [11] 71.4% | [12] 116% | [13] 88.8% | [14] 86.6% | [15] 91.7% | [16] 58.8% | [17] 65.2% | [18] 75.6%

COc1ccc(CCN2CCC(CN(C)Cc3cnn(-c4ccccc4)c3)CC2)cc1
inactive: [1] 33.5% | [2] 59.9% | [4] 34% | [5] 18.9% | [8] 33.4% | [9] 37.3% | [10] 23.7% | [11] 12.7% | [12] 45.5% | [13] 21.3% | [14] 15.7% | [15] 42.9%
active: [3] 9.09% | [6] -14.2% | [7] 2.01% | [16] 0.563% | [17] 3.15% | [18] 5.6%

CCCC(c1nnnn1C1CCCCC1)N1CCN(C(=O)c2ccco2)CC1 (stereo unspecified)
active: [18] 6.95%
inactive: [1] 27.2% | [2] 76.7% | [3] 50.2% | [4] 54.2% | [5] 47.1% | [6] 55.7% | [8] 65.6% | [9] 65.1% | [10] 73.6% | [11] 82.3% | [12] 86.7% | [13] 84.6% | [14] 66.4% | [15] 44.1% | [16] 24.1% | [17] 26.9%

N#C/C(=C\c1c(-c2ccccc2)[nH]c2ccccc12)C(=O)c1ccccc1
inactive: [1] 16.4% | [2] 16.8% | [3] 43.3% | [4] 44.5% | [5] 21.6% | [6] 36.3% | [7] 54.2% | [8] 55.4% | [19] 68.5% | [10] 54.4% | [11] 37.5% | [12] 74.5% | [13] 65.9% | [14] 42.4% | [15] 57.9% | [17] 38.9% | [18] 52.3%

COc1ccc(-c2nnc(COc3ccc(C(=O)/C=C/c4ccco4)cc3)o2)cc1
inactive: [1] 20.3% | [2] 60.1% | [20] 78.1% | [4] 86.2% | [6] 85.9% | [8] 90.9% | [10] 68.1% | [11] 53.5% | [12] 95.3% | [13] 85.9% | [14] 67.2% | [15] 115% | [16] 10.7% | [17] 41.9%
active: [7] -30.5% | [18] 0.0515%

CCOC(=O)CSc1c(-c2ccccc2)c2cc(Cl)ccc2[nH]c1=O
inactive: [1] 105% | [2] 94.1% | [20] 108% | [4] 91.9% | [6] 92.6% | [7] 84% | [8] 109% | [9] 114% | [10] 102% | [11] 86.2% | [12] 107% | [13] 97.6% | [14] 92% | [15] 101% | [16] 95.7% | [17] 88.3% | [18] 75.8%

CNCCNc1nc2ccccc2c2c(=O)c3cc(F)ccc3sc12
inactive: [2] 47.4% | [4] 34% | [5] 88.1% | [6] 22.3% | [7] 17.7% | [8] 84.6% | [9] 85.2% | [19] 71.9% | [10] 67.2% | [11] 41.3% | [12] 60.2% | [13] 37.3% | [14] 44% | [15] 38.9% | [16] 15.5% | [18] 13.6%
active: [1] -30.9% | [3] -53.3% | [17] -18.9%

COc1nccc2cc3c(=O)n4c(cc5ccccc54)c(=O)n3c12
inactive: [1] 112% | [2] 89.2% | [3] 101% | [4] 87.8% | [5] 96.6% | [6] 101% | [7] 97.1% | [8] 109% | [9] 94.3% | [11] 53.4% | [12] 131% | [13] 96% | [14] 92.5% | [15] 108% | [16] 96.5% | [17] 86.3% | [18] 87.1%

COC(=O)C1(C)CCC[C@]2(C)[C@H]3C[C@H]4C(C(C)C)=C[C@]3(CC[C@@H]12)[C@H]1[C@@H]4[C@@H](OCC#CCN2CCOCC2)CC[C@@H]1OCC#CCN1CCOCC1 (stereo partly specified)
inactive: [1] 77.6% | [2] 93.1% | [3] 70.9% | [4] 53.9% | [5] 80.2% | [6] 61% | [7] 89% | [8] 90.5% | [9] 89.3% | [19] 67.2% | [10] 81.1% | [11] 72.9% | [12] 98% | [13] 92.3% | [14] 80% | [15] 101% | [16] 72% | [17] 70% | [18] 88.3%

Clc1ncccc1Nc1ccc2nnc(-c3ccncc3)n2n1
inactive: [1] 110% | [2] 99.2% | [3] 101% | [4] 102% | [5] 104% | [6] 106% | [7] 92.8% | [8] 112% | [9] 109% | [10] 100% | [11] 75% | [12] 112% | [13] 101% | [14] 91.8% | [15] 116% | [16] 91.2% | [17] 93.4% | [18] 71.3%

CC(C)[C@H](NC(=O)Cn1cc(C(=O)O)nn1)C(=O)O
inactive: [2] 104% | [20] 105% | [3] 100% | [4] 94.1% | [5] 98.6% | [6] 103% | [7] 104% | [8] 111% | [9] 127% | [19] 93.8% | [10] 95.7% | [11] 88.7% | [12] 115% | [14] 89.4% | [15] 90.6% | [16] 113% | [17] 96.7% | [18] 101%

CC1=NCC2NC(=O)NC(C)=C12 (stereo unspecified)
inactive: [1] 108% | [20] 98.9% | [3] 103% | [4] 93.9% | [6] 95.2% | [7] 101% | [8] 114% | [9] 101% | [19] 100% | [10] 99.2% | [11] 83.6% | [12] 95.9% | [13] 109% | [14] 92.8% | [16] 99.7% | [17] 107% | [18] 104%

O=C(CN1C=NC2C(N3CCOCC3)=NC=NC21)c1ccc(Br)cc1 (stereo unspecified)
inactive: [1] 107% | [20] 97.2% | [3] 99.8% | [4] 95.5% | [6] 93.1% | [7] 97.3% | [8] 111% | [9] 94.4% | [19] 97.6% | [10] 98.3% | [11] 78.6% | [12] 117% | [13] 103% | [14] 85.4% | [16] 105% | [17] 105% | [18] 104%

COc1ccc(-c2nocc2-c2cccs2)cc1
inactive: [1] 114% | [2] 89.4% | [3] 110% | [4] 101% | [6] 93.3% | [8] 103% | [9] 103% | [19] 91.6% | [10] 103% | [11] 88.2% | [12] 104% | [13] 103% | [14] 89.8% | [15] 107% | [16] 105% | [17] 108% | [18] 128%

O=C(CCc1nnc2sc(COc3ccccc3)nn12)c1nc2ncccc2[nH]1
inactive: [1] 106% | [2] 79.8% | [3] 101% | [4] 96.5% | [6] 91.8% | [7] 91.8% | [8] 107% | [9] 102% | [19] 102% | [10] 96.3% | [11] 69% | [12] 124% | [13] 107% | [14] 84.4% | [15] 66.8% | [16] 118% | [17] 113%

COc1ccc(/C=c2\sc3n(c2=O)NC2C(N=3)N(C)C(=O)N2C)cc1 (stereo unspecified)
inactive: [1] 103% | [20] 94.1% | [3] 101% | [4] 95.6% | [6] 89.1% | [7] 92.8% | [8] 104% | [9] 103% | [19] 98.4% | [10] 101% | [11] 77.6% | [12] 112% | [13] 105% | [14] 85% | [16] 95.7% | [17] 102% | [18] 86.8%

CN1C(=O)N(C)C2C1NN=c1s/c(=C\c3c[nH]c4ccccc34)c(=O)n12 (stereo unspecified)
active: [18] 8.78%
inactive: [1] 11.3% | [20] 27.3% | [3] 14.5% | [4] 23.4% | [6] 38.3% | [7] 22.3% | [8] 69.4% | [9] 52.5% | [19] 51.7% | [10] 35.4% | [11] 48% | [12] 86.4% | [13] 32.5% | [14] 81.7% | [16] 16.2% | [17] 14.9%
